# “And” between values parts separate entries of the source, which are not always exact repeats. Equal values may be shown once. Screen size: about 200,000 compounds; about 4,500 (2.2%) were called active. About 12% were inconclusive and are not listed. What follows is part of a selection rich in actives, with near analogues and random picks from the rest. Where a structure was tested more than once in an assay, its records may differ in their call. A number with no mark means an inactive call. The call rests on the fitted dose curve; in most records, active means well fitted inhibition curve with a large enough effect; inconclusive means small, poorly fitted or top-dose-only effect, or effect the other way; inactive means flat fitted curve, though single readings scatter.
# Biological target: Cruzipain (Trypanosoma cruzi) (UniProt P25779)
# Sequence (P25779 123-467 limits assumed): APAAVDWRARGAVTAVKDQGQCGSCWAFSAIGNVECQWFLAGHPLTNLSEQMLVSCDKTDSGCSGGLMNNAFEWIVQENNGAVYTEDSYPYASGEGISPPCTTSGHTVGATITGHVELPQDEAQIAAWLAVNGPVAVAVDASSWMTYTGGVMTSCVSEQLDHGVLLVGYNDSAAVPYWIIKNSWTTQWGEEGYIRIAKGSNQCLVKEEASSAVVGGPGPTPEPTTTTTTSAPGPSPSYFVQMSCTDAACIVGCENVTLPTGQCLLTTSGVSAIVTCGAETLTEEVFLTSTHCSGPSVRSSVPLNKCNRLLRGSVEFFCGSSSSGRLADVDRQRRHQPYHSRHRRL
# Experiment: qHTS Assay for Promiscuous and Specific Inhibitors of Cruzain (without detergent); further: nearly all actives have a fitted effect of over 40% in size
# Conditions: purified cruzain, Z-FR-AMC fluorescence, no detergent
# Protocol: Cruzain is a cysteine protease from the tropical parasite Trypanosoma cruzi. Dual qHTS experiment was performed against the NCGC compound collection in order to 1) identify novel inhibitors of the enzyme and 2) profile the compound collection for promiscuous inhibitors operating via colloidal aggregation (by performing detergent-free and detergent-containing comparison screens). Cruzain was assayed by the use of fluorogenic coumarin-based substrate Z-FR-AMC: proteolytic cleavage releases AMC, whose fluorescence is measured at 360 nm excitation and 450 nm emission. Purified cruzain was supplied by the labs of Prof. James McKerrow and Brian Shoichet, UC San Francisco.
# This assay had 0.00005% Triton X-100 concentration. See also releated assay "qHTS Assay for Promiscuous and Specific Inhibitors of Cruzain (with detergent)" with 0.01% Triton X-100.
# See following references for additional details:
# Assay Provider: Shoichet, Brian; University of California, San Fancisco
# Screening Center PI: Austin, C.P.
# Screening Center: NIH Chemical Genomics Center [NCGC]
# Buffer: 100 mM Sodium Acetate, pH 5.5, 5 mM DTT, Triton X-100 concentration: 0.01%.
# Buffer in columns 3 and 4 as negative control (no enzyme).
# Substrate solution: 2 uM final concentration of Z-FR-AMC (catalog number I-1160, Bachem) dispensed throughout the plate.
# Enzyme: 1.5 nM Cruzain final concentration in columns 1, 2, 5-48. Column 1 is neutral (100% activity). Column 2 contained titration of covalent inhibitor K11777, starting concentration 1 mM, then 1:2 dilution in duplicate).
# Three uL of enzyme or buffer were dispensed to 1536-well Greiner black solid bottom plates. Compounds and controls (23 nL) were transferred via Kalypsys PinTool. The plates were incubated for 15 min at room temperature, and then 1 uL of substrate solution was added to start the reaction. The plates were immediately transferred to and read 4 times every 30 seconds for 2 min on ViewLux High-throughput CCD imager (Perkin-Elmer) using 360 nm excitation and 450 nm emission fluorescence protocol. The fluorescence intensity difference between the third and the first time points (time lapse of 60 seconds) was used to compute reaction progress.
# Potency means the concentration at half of the fitted maximal effect.
SMILES,"max response, negative = inhibition",Potency
Cc1ccc(-c2csc(NC(=O)Cc3cccs3)n2)cc1C,-12.6%,–
Cc1cccc(-n2c(SCC(N)=O)nc3c(oc4ccccc43)c2=O)c1,-3.27%,–
Cc1ccccc1OC/C(O)=C(\C#N)c1nc2ccccc2[nH]1,–,20 µM (active)
Cc1ccc(Nc2nnc(SCc3ccccc3)s2)cc1,-12.9%,–
O=C(NCCc1ccccc1)c1ccc(OCCOc2ccccc2)cc1,–,20 µM (active)
COc1ccc(-c2nn(-c3ccccc3)cc2/C=N/Nc2ccccn2)cc1OC,18.4%,–
CCCCCN1CC(O)=C(c2ccccc2)C1=N,-0.607%,–
CCN(CC)S(=O)(=O)c1ccc2c(c1)N(CC(=O)NCc1ccccc1)C(=O)CS2,1.54%,–
O=C(Nc1ccc2nc(SCC(=O)N3CCCc4ccccc43)sc2c1)c1ccc(Cl)cc1,–,10 µM (active)
CCn1c(=O)cc(OCC(=O)Nc2cc(Cl)c(OC)cc2OC)c2ccccc21,0.57%,–
COc1ccc(C2CC(c3cccs3)=Nc3ccccc3S2)cc1OC (centres undefined),13.4%,–
O=C(COC(=O)c1cc(=O)[nH]c2ccccc12)Nc1nc(-c2cccc(Br)c2)cs1,–,15.8 µM (active)
COC(=O)COc1ccc2oc(=O)cc(C)c2c1,-6.25%,–
O=c1nc2s/c(=C\c3ccco3)c(=O)n2nc1Cc1ccccc1,–,25.1 µM (active)
Cc1cc(C)nc(N(C#N)CC(=O)Nc2ccccc2)n1,5.89%,–
CC(C)CC(=O)Nc1cc(C(F)(F)F)ccc1N1CCOCC1,-0.397%,–
Cc1nnc(SCC(=O)N/N=C/c2cn(-c3ccccc3)nc2-c2ccc(F)cc2)n1-c1ccccc1,-3.1%,–
CCOC(=O)c1sc(NC(=O)CSc2nc3c(c(=O)n2-c2ccccc2)SCC3)c(C(=O)OCC)c1C,-25.7%,–
COCCNC(=O)COc1ccccc1C,-9.1%,–
CCOc1cc(/C=C2/N=C(c3ccc(C(C)(C)C)cc3)OC2=O)cc(Cl)c1OS(C)(=O)=O,1.67%,–
COc1ccc(-c2c(C)cc3oc(=O)cc(-c4ccccc4)c3c2C)cc1OC,-25.9%,–
CCOc1ccc(-c2cc3c(=O)n(CC(=O)NCc4ccc(OC)cc4)ccn3n2)cc1,4.06%,–

SMILES,"max response, negative = inhibition",Potency
COc1cc2c(cc1/C=C1/NC(=O)N(c3ccccc3)C1=O)OCO2,-27.8%,–
O=C(Nc1cccc2ncccc12)c1ccc(-c2ccc(Cl)cc2Cl)o1,-11.1%,–
O=C(Nc1c(C(=O)N2CCN(c3ccc(F)cc3)CC2)oc2ccccc12)c1ccco1,-12.7%,–
CCc1nnc(SCc2nc(-c3cccc(C)c3)oc2C)c2cc3sc(C)cc3n12,-17.8%,–
CCc1ccc2c(c1)C1(NN=C(c3ccccc3)S1)C(=O)N2 (centres undefined),-24.1%,–
CCCc1cc(=O)[nH]c(SCC(=O)c2cc(C)n(CCC)c2C)n1,-4.28%,–
CN(C)c1ccc(NC(=S)N(CCc2ccccc2)C2CC(=O)N(c3c(Cl)cccc3Cl)C2=O)cc1 (centres undefined),–,15.8 µM (active)
CC(=O)c1ccc(NC(=O)C2CCN(S(=O)(=O)c3c(C)noc3/C=C/c3ccc(C)cc3)CC2)cc1,9.83%,–
Cc1ccc(N2C(=O)C3C(c4ccccc4)(C2=O)C3(c2ccccc2)c2ccccc2)cc1 (centres undefined),–,25.1 µM (active)
CNC(=S)NNC(=O)c1sccc1OCc1ccccc1,-0.842%,–
CNc1nc(SC)nc(N(C#N)CC(=O)OC)n1,–,25.1 µM (active)
COc1ccccc1/C=C/c1nc(C#N)c(NC(C)c2ccccc2)o1 (centres undefined),-27.6%,–
CCOC(=O)c1c(NC(=O)c2cccs2)sc(C)c1C,6.07%,–
COc1cccc(NC(=O)Cn2c(=O)cc(C)c3c(C)nn(-c4cccc(F)c4)c32)c1,-8.29%,–
O=C(c1ccccc1F)N1CCC(c2nc3c(nnn3Cc3cccc(F)c3)c(=O)[nH]2)CC1,-6.41%,–
COc1cn(CC(=O)Nc2cccc(C)c2C)c(CN2CCCCC2)cc1=O,9%,–
CC(=O)c1c(C)[nH]c(C(=O)OCC(=O)Nc2cc(S(=O)(=O)N3CCCCC3)ccc2C)c1C,9.33%,–
COc1ccc(OCc2cccc(C(=O)N3CCCC3)c2)cc1,22.1%,–
Cc1ccc(-n2c(SCC(=O)Nc3cccc(F)c3)nc3c(oc4ccccc43)c2=O)cc1C,–,12.6 µM (active)
CCOc1cccc(CNC(=O)c2ccc(N3CCCC3)c(NC(=O)Nc3ccccc3CC)c2)c1,-7.71%,–
COc1ccc(-c2c(C)cc3oc(=O)cc(-c4ccccc4)c3c2C)cc1F,–,39.8 µM (active)
CCOC(=O)C1CCCN(C(=O)c2ccc(-n3ccc4ccccc43)s2)C1 (centres undefined),13.4%,–

SMILES,"max response, negative = inhibition",Potency
O=C(NCCc1ccccc1)c1ccc2c(c1)N(Cc1ccc(F)cc1)C(=O)c1ccccc1S2(=O)=O,2.91%,–
CC(=O)Oc1ccc(C)cc1N1C(=O)c2ccc(C(=O)O)cc2C1=O,-6.79%,–
CC(=O)c1c(O)c(C)c(O)c(Cc2c(O)c3c(c(C(=O)/C=C/c4ccccc4)c2O)OC(C)(C)C=C3)c1O,24.8%,7.94 µM (active)
Cc1nn(CC(=O)O)c(=O)c2cc3cc(F)ccc3n12,-12.5%,–
COc1cccc(-c2cc(C(=O)N/N=C/c3ccc(OC)c(COC(C)=O)c3)c3ccccc3n2)c1,-16%,–
CCc1ccccc1NC(=O)CSc1nc(C)c(C(=O)Nc2ccccc2)c(-c2ccc(Cl)cc2)c1C#N,4.27%,–
O=C(CCS(=O)(=O)c1ccccc1)N(Cc1cccnc1)c1nc2c(F)cccc2s1,15.4%,–
CCOc1ccc(S(=O)(=O)c2cn(Cc3ccccc3)c3ccc(OCC)cc3c2=O)cc1,-17.9%,–
Cc1ccc(-n2ncc3c(=O)n(Cc4cccc(C(F)(F)F)c4)cnc32)cc1C,6.16%,–
COc1ccc(-n2c(=O)c3ccccc3n(Cc3ccccc3Cl)c2=O)cc1,6.51%,–
Cc1ccc2nc(COc3cccc(NC(=O)c4cccc(Cl)c4)c3)cc(=O)n2c1,-16.6%,–
CCOc1ccccc1NC(=O)C1CCCN(S(=O)(=O)c2cn(C)cn2)C1 (centres undefined),-18.2%,–
COc1ccc(CNC(=O)CCc2c(C)nn(-c3ccc(N4CCCC4)nn3)c2C)cc1,3.65%,–
COc1cc2c(cc1OC)C(C(C)C)=NC(C)(C)C2,–,20 µM (active)
O=C(CCC(=O)N1CC2CCCN2c2ccccc21)NCc1ccccc1Cl (centres undefined),-16.5%,–
CCN(c1ccc(Cl)cc1)S(=O)(=O)c1nnc(NC(=O)c2ccco2)s1,3.14%,–
COC(=O)CSc1nc(C2CC2)nc2ccccc12,-5.14%,–
COc1cccc(CNC(=O)c2ccc3c(c2)N(Cc2ccc(C(F)(F)F)cc2)C(=O)c2ccccc2S3)c1OC,–,10 µM (active)
Cc1cccc(NC(=O)CSc2nc3c([nH]c4ccccc43)c(=O)n2-c2cc(C)cc(C)c2)c1,-19.8%,–
O=C(/C=C/c1ccccc1)c1ccccc1O,9.27% and -2.28%,–
CCCCN(CC)C(=O)c1c[nH]c2ccc(S(=O)(=O)Nc3cccc(OC)c3)cc2c1=O,-1.35%,–
COc1cccc(NC(=O)CSc2cc(=O)n(C)c3ccc(Cl)cc23)c1,-14.5%,–

SMILES,"max response, negative = inhibition",Potency
COc1cccc2c1cc1c(=O)n(CC(=O)N3CCN(c4ccccc4)CC3)nc(C)n12,-2.78%,–
Cc1cc(C)c2nc(NC(=O)C3CCCO3)sc2c1 (centres undefined),0.42%,–
CCCn1c(=O)c2c(C(F)(F)F)cc(-c3cccs3)nc2n(CCC)c1=O,–,6.31 µM (active)
O=c1cc2nc(-c3ccccc3)nc(SCCOc3ccc(Cl)cc3)n2[nH]1,8.61%,–
CC(C)(C)n1nnnc1C(c1ccc(Cl)cc1)N1CCSCC1 (centres undefined),-17.6%,–
O=C(Cc1c[nH]c2ccccc12)OCCOC(=O)Cc1c[nH]c2ccccc12,1.16%,–
CC(C)(C)C1C/C(=C/c2ccco2)C(=O)/C(=C/c2ccco2)C1 (centres undefined),22.8%,–
O=C(COC(=O)c1c2c(nc3ccccc13)/C(=C\c1cccs1)CCC2)Nc1ccccc1Cl,–,31.6 µM (active)
O=C(CC1(O)C(=O)N(CN2CCOCC2)c2ccccc21)c1ccccc1 (centres undefined),2.42%,–
O=c1cc(Cn2nnc(-c3ccc(Cl)cc3)n2)nc2sccn12,0.777%,–
CSc1nc(Nc2ccc(F)cc2)cc(-c2ccccc2)n1,-2.64%,–
COc1ccccc1N1CCN(C(=O)c2cc(-c3ccc(Br)cc3)on2)CC1,16.1%,–
CC(C)CNS(=O)(=O)c1ccc(OCC(=O)Nc2ccc3c(c2)OCO3)c(Cl)c1,-2.91%,–
Cc1ccc(CCNC(=O)Cn2c(-c3cccs3)cc3cc(F)ccc32)cc1,–,15.8 µM (active)
CCCN1C(=O)C(O)(CC(=O)c2ccc(CC)cc2)c2cc(Br)ccc21 (centres undefined),2.6%,–
c1ccc(COc2nsnc2N2CCOCC2)cc1,-3.44%,–
COc1cc(CNCCSc2nnnn2C)ccc1OCc1ccc(Cl)cc1Cl,8.01%,–
COc1cc(C2CC(=O)N3CN(Cc4ccccc4)CSC3=C2C#N)ccc1OCc1ccccc1 (centres undefined),–,15.8 µM (active)
O=C(Cn1c(=O)nc(-c2ccccc2)c2cc(Cl)ccc21)NCc1ccc(Cl)cc1,-1.57%,–
CCn1c(C(=O)Nc2cc(Cl)ccc2C)cc2sc(Cl)cc21,4.79%,–
CCS(=O)(=O)N1Cc2ccccc2CC1C(=O)Nc1nc2ccc(F)cc2s1 (centres undefined),–,12.6 µM (active)
Cc1cccc(-c2nc(SCc3ccc(Br)cc3)n3[nH]c(=O)cc3n2)c1,-2.63%,–

# Reference: PubChem BioAssay AID1476 (National Center for Advancing Translational Sciences (NCATS), 2009)
